# High-throughput results deposited in PubChem by several laboratories.
# Sampled rows, rich in hits. Any-hit rate of the full collection: about 0.8%.
# MT1-MMP txn act: activates MT1-MMP transcription; AID 750; HT1080 MT1-MMP promoter luciferase reporter, luminescence, overnight; active compounds read high; 0.16% of 86,000 active; activation factor at 10 µM;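 active = activation factor of at least 2 for MT1-MMP transcription at 10 µM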
# TNAP act mid DEA: activates human TNAP at intermediate phosphate acceptor concentration; P05186; purified TNAP, CDP-star luminescence, 100 mM DEA, 30 min; active compounds read high; scale: 0 levamisole-inhibited, 1 vehicle-only enzyme; activation factor at 20 µM; 64,000 tested, under 10 active;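 active = activation factor of at least 2 at 20 µM, relative to controls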
# E coli RNAP: Escherichia coli RNA polymerase inhibition. P0A8V2. E. coli RNA polymerase, fluorescence transcription assay. inhibition, %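 (tested at 10 µM)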. 0.2% of 62,000 active. AID 559; in the data active = inhibition above about 20%;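 also: 0% = enzyme without compound and 100% = no enzyme blank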
# HePTP inhibitor: human HePTP phosphatase inhibition | P35236 | recombinant HePTP phosphatase activity, OD absorbance | inhibition, % at 20 µM | 0.64% of 110,000 active | AID 521; in the data active = inhibition above about 50%;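 also: plate controls were vehicle for no effect and reference inhibitor for full effect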
# Smad3 FoxH1 inh: inhibitors of human Smad3 transcription factor binding. TR-FRET Smad3/Dy647-FoxH1 peptide binding, europium anti-His. inhibition, % at 25 µM. 0.29% of 88,000 active;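 active = compounds that reduce the energy-transfer binding signal between the protein and its labelled peptide by more than half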;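 also: 0% = Smad3 plus labelled peptide maximal FRET and 100% = peptide-only background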
# Target sequence (P84022 whole entry, looked up): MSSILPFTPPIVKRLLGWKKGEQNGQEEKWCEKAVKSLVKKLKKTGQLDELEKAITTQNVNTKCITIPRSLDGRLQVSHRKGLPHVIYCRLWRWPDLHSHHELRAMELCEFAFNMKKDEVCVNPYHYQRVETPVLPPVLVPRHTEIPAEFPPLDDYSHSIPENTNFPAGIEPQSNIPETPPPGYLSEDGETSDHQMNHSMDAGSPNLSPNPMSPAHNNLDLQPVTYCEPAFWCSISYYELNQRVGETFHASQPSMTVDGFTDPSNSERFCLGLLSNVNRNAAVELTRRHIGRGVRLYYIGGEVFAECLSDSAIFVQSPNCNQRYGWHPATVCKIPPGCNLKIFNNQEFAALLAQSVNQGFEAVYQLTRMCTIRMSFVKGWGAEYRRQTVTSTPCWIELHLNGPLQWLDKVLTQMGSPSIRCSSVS
# Starred values were filed as active, the others as inactive; / = no result given; ! = repeats disagree.
SMILES,MT1-MMP txn act,TNAP act mid DEA,E coli RNAP,HePTP inhibitor,Smad3 FoxH1 inh
O=C(Cc1ccccc1)N1N=CCC1(O)c1ccccc1 (centres undefined),/,/,/,3,/
Cc1cc(-c2ccccc2)c2c3c(cn2n1)c(=O)n(C)c(=O)n3C,1.2,0.9,10,8,10
COc1ccccc1N1C(=O)CC(N2CCN(Cc3ccc4c(c3)OCO4)CC2)C1=O (centres undefined),/,/,/,-20,/
CCOC(=O)c1c(NC(=O)c2cc(-c3ccccc3)nc3ccccc23)sc(C(N)=O)c1C,/,/,/,-3,/
NS(=O)(=O)c1ccc(NC(=O)c2c(Cl)cccc2Cl)cc1,/,/,/,104*,/
Cc1ccc2c(c1C)NC(C(=O)O)C1CC=CC21 (centres undefined),/,0.9,15,/,/
O=C1/C(=C/c2cn(-c3ccccc3)nc2-c2ccco2)SC(=S)N1C1CCS(=O)(=O)C1 (centres undefined),/,/,/,66*,/
CC1=NN(c2ccc(Cl)c(C(=O)O)c2)C(=O)/C1=C\c1ccco1,/,/,/,73*,/
CCCCn1c(NC(=O)CC)c(C#N)c2nc3ccccc3nc21,1,0.9,-14,38,16
CC(C)c1ccc(NC(=O)c2cccc(F)c2)cc1,/,/,/,-1,/
O=C1NC(=S)N(c2ccc(Cl)cc2)C(=O)/C1=C\c1ccc(-c2cccc(C(=O)O)c2)o1,/,/,/,78*,/
CCCC(C)NS(=O)(=O)c1cc(Cl)ccc1Cl (centres undefined),/,/,/,14,/
O=C(CC1S\C(=N/N=C/C=C/c2ccccc2)NC1=O)Nc1ccc(C(=O)O)cc1 (centres undefined),/,/,/,33,/
Cc1c(OCc2ccccc2F)ccc2c3c(c(=O)oc12)CCCC3,/,/,/,0,/
CCOC(=O)CSc1nnc(-c2cccc(OC)c2)n1-c1ccccc1,/,/,/,94*,/
COc1ccc(N2C(=O)CC(N3CCN(C(c4ccccc4)c4ccc(Cl)cc4)CC3)C2=O)cc1 (centres undefined),/,/,/,105*,/
O=C(O)c1ccc(Cl)c(-c2ccc(C=C3C(=O)c4ccccc4C3=O)o2)c1,/,/,/,104*,/
O=C1c2ccccc2C(=O)N1/N=C/c1ccc(O)cc1O,/,/,/,-1,/
CC1=C(C(=O)OCCc2ccccc2)C(c2ccccc2[N+](=O)[O-])CC(=O)N1 (centres undefined),/,/,/,-6,/
O=C(/C=C/c1ccco1)Nc1ccccc1-c1ccccc1,/,/,/,5,/
COc1ccc(Cl)cc1NS(=O)(=O)c1c(C)cc(C)cc1C,/,/,/,-1,/
O=C(NCc1ccco1)c1cc(-c2ccco2)nc2ccccc12,/,/,/,103*,/
CCOc1ccc(C(=O)Nc2ccc(OC(F)(F)F)cc2)cc1,/,/,/,103*,/
O=C1N=c2ccccc2=C1N=Nc1nc(O)c(-c2c(O)[nH]c3ccccc23)s1,/,/,/,66*,/
O=C1C2C3c4ccccc4C(c4ccccc43)C2C(=O)N1CN1CCOCC1 (centres undefined),1.1,0.8,9,9,5
SMILES,MT1-MMP txn act,TNAP act mid DEA,E coli RNAP,HePTP inhibitor,Smad3 FoxH1 inh
O=C(Nc1cccc2ccccc12)c1cc(-c2ccco2)nc2ccccc12,/,/,/,102*,/
COc1ccc(-c2cc(-c3ccccc3)nc(N/N=C/c3ccccc3O)n2)cc1,/,/,/,-2,/
O=C(c1ccc(-c2ccccc2)cc1)N1CCN(C2CC3CCC2C3)CC1 (centres undefined),/,/,/,71*,/
COc1ccc(C(=O)N=Nc2c(O)n(CN(C)C)c3ccc(Br)cc23)cc1,/,/,/,87*,/
N#Cc1cc2c(nc1SC1CCCCC1O)CCCC2 (centres undefined),1,/,/,/,93*
CN(C)C1=C(C#N)C(C2CCCCC2=O)c2c(c3ccccc3n2C)N1c1ccc([N+](=O)[O-])cc1 (centres undefined),/,/,/,104*,/
COC(=O)c1cc(NC(=O)C2CCCC2)cc(C(=O)OC)c1,/,/,/,-4,/
CCOCCn1c(CN2CCN(CC)CC2)nc2c1c(=O)n(C)c(=O)n2C,1,0.9,22*,10,3
CNc1sc(C(=O)c2ccccc2F)c(N)c1-c1nc2ccccc2s1,2.1*,/,/,/,-4
COc1cc(C2SCC(=O)N2CCc2ccc(OC)c(OC)c2)ccc1O (centres undefined),/,/,/,-12,/
Cc1c(NS(=O)(=O)c2ccccc2)cc(Cl)c(O)c1C,1,0.8,26*,3,8
CC1=C/C(=N/OS(=O)(=O)c2ccc(C)cc2)C=CC1=O,/,/,/,7,/
COc1ccc(OC)c(S(=O)(=O)Nc2ccc(O)c3ccccc23)c1,0.7,0.7,28*,3,10
O=C(Nc1ccccc1C(=O)N1CCOCC1)c1ccco1,1.7,0.9,2,-2,-1
Cc1ccccc1-c1noc(-c2ccc(Cl)cc2)n1,2.1*,/,/,/,-8
COc1ccc(NCN2C(=O)S/C(=C/c3ccc(F)cc3)C2=O)cc1Cl,/,/,/,3,/
COc1ccc(-c2nnc(NC(=O)c3ccc(F)cc3)s2)cc1OC,/,/,/,2,/
CCC1(C)CC(CC#N)(c2ccccc2OC)CCO1 (centres undefined),/,/,/,104*,/
Clc1cc(Cl)c2nc(N3CCCC3)sc2c1,1.5,0.9,4,2,-1
c1coc(C2Nc3cccc4cccc(c34)N2)c1,1.1,0.8,21*,8,14
CCOC(=O)c1ccccc1NC(=O)C(C)Oc1ccc(Cl)cc1C (centres undefined),/,/,/,-3,/
CC(C)Oc1ccc(-c2cc(C(=O)O)c3ccccc3n2)cc1,/,/,/,104*,/
O=C1CSC(=O)N1CNc1ccccc1Cl,/,/,/,5,/
C=CCN1Cc2c(sc(C)c2C)N(C(=O)c2ccccc2)C1,/,/,/,-6,/
COc1ccc(-c2cc(C(F)(F)F)n3nc(C(=O)N4CCN(C)CC4)cc3n2)cc1,/,/,/,-19,/
O=c1[nH]c2[nH]c(=S)[nH]c(=S)c2[nH]1,/,/,/,/,68*
O=Cc1ccc(-c2cccc(OC(F)(F)F)c2)o1,/,/,/,-2,/
